From PubChem BioAssay
EBNA-1 inhibitor: blocks EBNA-1 binding to DNA; EBNA-1 DNA binding, fluorescence polarization; inhibition, % at 14.8 µM; 0.34% of 300,000 active; AID 1950; in the data active means inhibition above about 28%
PAFAH1B2 FP inh: blocks human PAF acetylhydrolase 1b catalytic subunit 2. P68402. recombinant PAFAH1B2, FP-rhodamine activity probe, fluorescence polarization. inhibition, % at 3.39 µM. 1.2% of 340,000 active. AID 492953;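 active means inhibition above the mean of all tested compounds plus 3 SD, cut at about 24% in these data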;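 further: 0% = enzyme with DMSO and 100% = wells lacking PAFAH1B2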
Target sequence (P68402 whole entry, looked up): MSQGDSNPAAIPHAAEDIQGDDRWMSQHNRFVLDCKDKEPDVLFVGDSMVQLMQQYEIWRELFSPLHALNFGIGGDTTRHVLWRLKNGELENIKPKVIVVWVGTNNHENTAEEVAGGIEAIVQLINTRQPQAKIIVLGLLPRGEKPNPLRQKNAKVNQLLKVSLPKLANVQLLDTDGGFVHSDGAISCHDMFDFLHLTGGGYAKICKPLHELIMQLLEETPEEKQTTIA
rCAG binder: binds r(CAG) RNA repeats. inhibition, % at 3 µM. AID 651821. 1.3% of 370,000 active. r(CAG) RNA repeat, TO-PRO-1 dye displacement fluorescence;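 active means inhibition above the plate cutoff, the mean of all test compounds on that plate plus 3 SD, cut at about 35% in these data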;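 further: 0% = DMSO alone and 100% = 100 µM mitoxantrone as full dye displacement; higher means more dye released from RNA so lower well fluorescence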
PAFAH2 FP inh: inhibitors of human PAFAH2; Q99487; recombinant PAFAH2, FP-rhodamine activity probe, fluorescence polarization; 0.99% of 340,000 active; inhibition, % at 3.39 µM;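 active means inhibition above the mean over all tested compounds plus 3 SD, cut at about 30% in these data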;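 further: inhibitors block probe labeling of enzyme so polarization drops; 0% = enzyme with DMSO and 100% = wells lacking PAFAH2 protein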
ZTA counter: counter-screen for EBNA-1 inhibitors: inhibitors of Epstein-Barr virus ZTA | AID 2234 | inhibition, % at 11 µM | 0.15% of 320,000 active | P03206 | ZTA-DNA binding, fluorescence polarization; in the data active means inhibition above about 33%
Target sequence (P03206 whole entry, looked up): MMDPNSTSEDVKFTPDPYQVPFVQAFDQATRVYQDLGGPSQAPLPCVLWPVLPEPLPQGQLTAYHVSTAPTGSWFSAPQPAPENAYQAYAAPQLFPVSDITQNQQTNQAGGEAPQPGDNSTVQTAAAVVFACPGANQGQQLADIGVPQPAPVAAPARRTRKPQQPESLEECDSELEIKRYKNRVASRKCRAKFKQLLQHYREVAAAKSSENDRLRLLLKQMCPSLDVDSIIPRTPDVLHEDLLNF
PAFAH1B3 FP inh: blocks human PAF acetylhydrolase 1B catalytic subunit 3. Q15102. recombinant PAFAH1B3, FP-rhodamine probe, fluorescence polarization. inhibition, % at 3.39 µM. 0.28% of 340,000 active. AID 492972;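 active means inhibition above the screen-wide average of all tested compounds plus 3 SD, cut at about 25% in these data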;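 further: 0% = enzyme with DMSO only and 100% = wells lacking PAFAH1B3 protein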
Active calls of the source: *; i = inactive; nt = no result shown. An excerpt weighted towards active compounds, which were near 2.9% of everything screened.

SMILES	EBNA-1 inhibitor	PAFAH1B2 FP inh	rCAG binder	PAFAH2 FP inh	ZTA counter	PAFAH1B3 FP inh
O=C1NC(=O)N(c2ccccc2)C(=O)/C1=C/c1ccoc1	3	-4	-8	3	6	13
CNC1(c2ccc(F)cc2)CCCCC1	nt	1	-1	0	nt	9
O=C(COC(=O)Cc1ccccc1)NC12CC3CC(CC(C3)C1)C2	-14	10	-8	55*	2	3
O=c1[nH]c(=S)n(CCC2=CCCCC2)c(O)c1C=NC1CCN(Cc2ccccc2)CC1	-12	-5	3	-4	-17	-1
NC(N)=N/N=C/c1cn(-c2ccccc2)nc1-c1cccs1	-2	4	36*	1	-2	18
Nc1ccc(C2(c3ccc(N)cc3)CCCCC2)cc1	-8	38*	-3	2	6	5
Cn1cc(C(O)CN2CCCCC2)c2ccccc21 (centres undefined)	-5	0	-1	8	4	8
FC(F)(F)c1cccc(-n2nnnc2C2(N3CCOCC3)CCCCC2)c1	3	31*	-5	-4	10	7
O=C(O)c1cccc2c1NC(C(=O)O)C1CC(Sc3ccccc3[N+](=O)[O-])C(Cl)C21 (centres undefined)	35*	31*	100*	82*	110*	49*
CC(C)[C@@]1(NC(=O)[C@@H]2C[C@@H]3c4cccc5[nH]cc(c45)C[C@H]3N(C)C2)O[C@@]2(O)[C@@H]3CCCN3C(=O)[C@H](Cc3ccccc3)N2C1=O	3	3	6	-2	-8	8
CC[n+]1c(-c2ccccc2)c2cc(N)ccc2c2ccc(N)cc21	nt	65*	25	82*	nt	90*
COC(=O)C1=C(c2ccccc2)C[C@@H]2CC[C@H]1N2C(=O)NCc1ccc(C(F)(F)F)cc1	3	-3	-7	1	8	2
Cc1cc(OCC(=O)N2CCC(C(=O)O)CC2)c2c3c(c(=O)oc2c1)CCC3	1	0	1	10	11	2
CN(C)C(=O)Oc1ccc(-c2cn3cc(Cl)ccc3n2)cc1	-4	-1	-3	-5	-2	-3
CCOC(=O)C1CCCN(c2ccc([N+](=O)[O-])c3nonc23)C1 (centres undefined)	nt	50*	i	46*	nt	39*
Cc1ccc(C(=O)NCCN2CCC3(CC2)C(=O)NCN3c2ccccc2)cc1	nt	nt	3	nt	nt	nt
NC(Cc1cc(O)c(O)cc1O)C(=O)O (centres undefined)	90*	nt	nt	nt	49*	nt
C=CCn1c(O)c(C(C)=Nc2ccc(N(C)C)cc2)c(=O)[nH]c1=O	58*	4	0	3	150*	9
COc1cc(C=C2C(=O)NC(=O)NC2=O)ccc1OCc1ccc([N+](=O)[O-])cc1	nt	26*	-2	7	nt	2
Cc1ccc(-c2nc3ccc(Cl)cc3n2OC(=O)N(C)C)cc1	-8	62*	-1	2	-3	6
Nc1ccc(Br)cc1	nt	6	-2	1	nt	5
Cc1ccccc1CCC[C@H](CC1CCCCC1)CN(C)C(=O)Oc1ccccc1	nt	nt	4	nt	nt	nt
O=c1c2ccccc2nc(-c2cccs2)n1-c1ccccc1	-6	4	-2	-6	-3	0
CC(C)OCCCNC(=O)c1c(N)n(CC2CCCO2)c2nc3ccccc3nc12 (centres undefined)	13	26*	-2	28	19	55*
COCCNC(=O)Cn1cc(/C=C2\C(=O)NC(=O)N(c3ccccc3F)C2=O)c2ccccc21	10	3	-3	7	10	12
SMILES	EBNA-1 inhibitor	PAFAH1B2 FP inh	rCAG binder	PAFAH2 FP inh	ZTA counter	PAFAH1B3 FP inh
O=C(N/N=C/c1c(O)n(Cc2ccccc2)c(=O)[nH]c1=O)c1ccccc1O	-1	34*	81*	47*	9	33*
O=C1NC(=O)N(c2ccccc2F)C(=O)/C1=C/c1ccc(Sc2nc3ccccc3[nH]2)o1	2	-24	46*	-8	13	-27
CC1CCCC(NC(=O)COC(=O)c2cn(C)c3ccccc23)C1C (centres undefined)	nt	8	3	83*	-8	-6
CCCCn1c(NC(=O)c2ccco2)c(C(=O)OCC)c2nc3ccccc3nc21	-9	25*	1	17	-7	54*
O=C1NC(=O)N(CCc2ccc(F)cc2)C(=O)/C1=C/c1ccco1	8	7	74*	-17	10	2
CN1c2ccc(Br)cc2[C@H]2NCC[C@H]2[C@H]1CO	nt	nt	5	nt	nt	nt
CC(C)C[C@H]1C(=O)N2CCCC2[C@]2(O)O[C@](NC(=O)[C@@H]3C=C4c5cccc6[nH]cc(c56)CC4N(C)C3)(C(C)C)C(=O)N12 (some centres undefined)	6	15	nt	-8	-3	39*
N=c1c2c(-c3ccccc3)c(-c3ccccc3)n(Cc3ccccc3)c2ncn1C1CCC(O)CC1 (centres undefined)	nt	nt	5	nt	nt	nt
Cc1ccc(OCCOc2cccc(C=C3C(=O)NC(=O)NC3=O)c2)cc1	4	39*	0	1	6	1
O=C1NC(=O)C2(CCN(c3ccccc3)CC2)C(=O)N1	nt	5	1	1	nt	1
COC(=O)C1=C(c2ccc(C(C)=O)cc2)C[C@@H]2CC[C@H]1N2C(=O)NCc1ccc(C(F)(F)F)cc1	nt	35*	nt	5	-7	15
O=c1[nH]c(=O)n(-c2cccc(F)c2)c(O)c1/C=C1\C=Nc2ccccc21	4	25*	6	-4	17	20
CC[C@H](C)/C=C(C)/C=C/C1=CC2=C(Cl)C(=O)[C@](C)(OC(C)=O)C(=O)C2=CO1	nt	10	nt	40*	nt	7
Nc1ccc2cc(Br)ccc2c1	-12	54*	3	5	-4	3
CCOCCCn1c(N)c(C(=O)Nc2sc3c(c2C(=O)OC)CCCC3)c2nc3ccccc3nc21	10	31*	25	35*	-11	52*
O=C(CN1C(=O)[C@@H](Cc2ccccc2)N=C(c2ccccc2)c2ccccc21)NC1CCCCC1	nt	nt	6	nt	nt	nt
CCOC(=O)c1c(N)n(Cc2ccco2)c2nc3ccccc3nc12	2	4	1	-2	5	4
O=C1NC(=O)N(c2ccccc2)C(=O)/C1=C/c1ccc(Sc2ccccc2)o1	-2	60*	nt	39*	14	6
O=C(CN1C(=O)[C@@H](Cc2c[nH]c3ccccc23)N=C(c2ccccc2)c2ccccc21)NC1CCCCC1	nt	nt	9	nt	nt	nt
O=C(NCCN1CCC2(CC1)C(=O)NCN2c1ccccc1)c1ccc(OC(F)(F)F)cc1	nt	nt	3	nt	nt	nt
O=C(COC(=O)Cc1ccccc1)NC(=O)NC1CCCCC1	-9	2	-12	10	11	7
COc1ccc(Cn2c(O)c(/C=N/NC(=O)c3ccccc3)c(=O)[nH]c2=O)cc1	2	8	30	16	5	5
O=c1[nH]c(=S)n(CCC2=CCCCC2)c(O)c1/C=N/Nc1ccccc1	5	35*	23	9	-2	2
